# Results from PubChem BioAssay AID720541 (National Center for Advancing Translational Sciences (NCATS), 2013).
# Hit rate of the full screen: of about 1,300 compounds, about 420 (32%) were called active. Inconclusive results (about 32%) are left out. Calls come from the whole dose curve; as a rule, active = well fitted inhibition curve with a large enough effect; inconclusive = small, poorly fitted or top-dose-only effect; inactive = no such curve, though single readings can be large or run the other way. Some of the results follow. Where a call stands in place of a potency, no number is given.
# Molecular target: C-terminal-binding protein 1 (Homo sapiens) (UniProt Q13363)
# Assay: qHTS for Inhibitors of the Phosphatase Activity of Eya2: Carboxyl-terminal binding protein (CtBP) Counterscreen for Cherry-picked Compounds; note: nearly all actives have a fitted effect of over 65% in size
# Conditions: purified protein-protein binding, AlphaScreen, 3 h; series mostly up to 46.1 µM
# Description: The Eya protein family is an essential co-activator of the Six1 transcription factor. Six1 is a developmental gene that is abnormally re-expressed in a large percentage of breast cancers. This over-expression plays a causal role in the initiation and metastatic development of breast cancers. The Eya family of protein is also found to contain a unique HAD phosphatase domain with protein tyrosine phosphatase activity which can potentially play a role in Six1-mediated breast tumorigenesis. Recently, Eya2 is found to dephosphorylate the histone variant H2AX and direct cells towards DNA repair instead of apoptosis in the event of DNA damage.
# A 1536 well format, fluorescence based qHTS assay was developed and used to target the phosphatase activity of Eya2 (AID 488837). In addition, a CtBP counterscreen was developed using the AlphaScreen technology to evaluate compound selectivity to target […]. The data herein reports the activity of the cherry-picked compounds against the CtBP AlphaScreen. Compounds that are active or have > 100 fold selectivity vs. the Eya2 activity were excluded for further characterization. Inactivity is the desired outcome for the CtBP counterscreen.
# NIH Chemical Genomics Center [NCGC]
# NIH Molecular Libraries Probe Centers Network [MLPCN]
# Assay Submitter (PI): Rui Zhao, University of Colorado Denver
# Four microliters of reagent (25 nM GST-E1A, 25 nM CtBP-6x HIS) was dispensed in a 1536 well Greiner plates. Twenty-three nanoliter of test compounds (final concentration of 2.5 nM - 46 uM) and positive control E1A peptide inhibitor (final concentration of 0.14 nM - 4.6 uM) were added to the plates using the Kalypsys pintool equipped with a 1536 pin head. The plates was then incubated at room temperature for 2 hours followed by addition of 1 uL Alpha bead donor / acceptor mix (20 ug/mL final concentration). The assay plates were incubated for additional 1 hour at room temperature and protected from light. The AlphaScreen signal was obtained using the PerkinElmer EnVision plate reader using the 680 nm excitation and 520 - 620 nm emission filters. The data was normalized to the E1A peptide inhibitor for maximum inhibition and DMSO treated wells as negative control.
# Potency is the fitted concentration of half-maximal effect.
row,SMILES,Potency
1,O=C(O)CCCOc1ccc(Cl)cc1Cl,inactive
2,CN(C)S(=O)(=O)c1ccc(C(=O)NNc2nc(-c3ccccc3)c3cc(Br)ccc3n2)cc1,8.49 µM (active)
3,CN(C)c1ccc(C=C2C=CC=C2)cc1,inactive
4,O=C(Cc1ccccc1)c1ccccn1,10.7 µM (active)
5,COc1ccccc1N1CCN(CCc2c[nH]c3cc4c(cc23)OCO4)CC1,13.5 µM (active)
6,COC(=O)C1=C(c2cccc(OCc3ccccc3)c2)C[C@@H]2CC[C@H]1N2C(=O)NCCCc1ccccc1,inactive
7,O=C1NC(=O)N(c2ccc(Cl)cc2)C(=O)/C1=C\c1ccc(Sc2nc3ccccc3[nH]2)o1,inactive
8,CNc1ccc2nc3ccccc3[n+](C)c2c1,8.49 µM (active)
9,Cc1ccc(/C=C2\C(=O)NC(=S)N(c3cccc(F)c3)C2=O)o1,inactive
10,N[C@@H](Cc1cc(I)c(O)c(I)c1)C(=O)O,8.49 µM (active)
11,C=C1C(=O)O[C@@H]2C[C@@H](C)[C@@H]3C=CC(=O)[C@@]3(C)[C@@H](OC(=O)CC(=O)O[C@H]3[C@@H]4C(=C)C(=O)O[C@@H]4C[C@@H](C)[C@@H]4C=CC(=O)[C@]43C)[C@H]12,8.49 µM (active)
12,O=C(O)c1cc[c]([Sb](=[O])([OH])[OH])cc1[N+](=O)[O-],inactive
13,C[C@H]1CCC[C@H](O)CCCCCc2cc(O)cc(O)c2C(=O)O1,inactive
14,CC(N)[C@H](O)c1ccc(O)c(O)c1 (stereo partly drawn),inactive
15,Cc1c(N=Nc2c(O)[nH]c(=O)[nH]c2=O)c(=O)n(-c2ccccc2)n1C,2.13 µM (active)
16,CCC(COC(=O)c1cc(OC)c(OC)c(OC)c1)(c1ccccc1)N(C)C (stereo not drawn),inactive
17,COc1cccc2c1C(=O)c1c(O)c3c(c(O)c1C2=O)C[C@@](O)(C(=O)CO)C[C@@H]3O[C@H]1C[C@H](N)[C@H](OC2CCCCO2)[C@H](C)O1 (stereo partly drawn),7.57 µM (active)

row,SMILES,Potency
1,Cc1nc2ccccc2c(=O)n1-c1ccc(Cl)cc1[N+](=O)[O-],inactive
2,O=C1NC(=S)NC(=O)C1=Cc1ccc(Br)s1,inactive
3,COC(=O)C1=C(c2ccc(F)cc2OCc2ccccc2)C[C@@H]2CC[C@H]1N2C(=O)NCc1ccc(N(C)C)cc1,10.7 µM (active)
4,COC(=O)C1=C(C)NC(C)=C(C(=O)OC)C1c1ccccc1[N+](=O)[O-],10.7 µM (active)
5,Cc1c(C(=O)c2cccc3ccccc23)c2cccc3c2n1[C@H](CN1CCOCC1)CO3,inactive
6,Cc1cc(/C=C2\C(=O)NC(=O)N(c3ccc(Br)cc3)C2=O)c(C)n1-c1cc(C(=O)O)cc(C(=O)O)c1,inactive
7,CCOC(=O)c1cc2c(cn1)[C@@H](CCO)NC2,inactive
8,COC1C(O)C(C)OC(OC2C(Oc3cccc4c(O)c5c(=O)oc6ccc(C)c7c(=O)oc(c34)c5c67)OC(C)C(O)C2O)C1O (stereo not drawn),inactive
9,C=CCN1C(=O)/C(=C/c2ccc(Br)s2)C(=O)NC1=S,inactive
10,Cc1ccc2c(C)c3ccc4ccccc4c3c[n+]2c1,13.5 µM (active)
11,CCOc1ccc(N2C(=O)/C(=C/c3ccc(C)o3)C(=O)NC2=S)cc1,inactive
12,CCOc1cc2c(cc1OCC)-n1cccc1C(c1ccc(F)cc1)NC2 (stereo not drawn),inactive
13,CN(C)c1ccc(N=Nc2ccccc2)cc1,4.78 µM (active)
14,CCOC(=O)CCCc1cc[c]([Sb](=[O])([OH])[OH])cc1,inactive
15,O=C1NC(=O)N(c2ccc(Br)cc2)C(=O)/C1=C/c1ccsc1,inactive
16,COc1ccc(-c2cc(=NCCC(=O)O)c3cc(C)ccc3o2)cc1,10.7 µM (active)
